VDR inhibitor – Inhibitors of the vitamin D receptor (VDR): qHTS | hit rate 0.93% among 400,000 | Vitamin D3 receptor (Homo sapiens), P11473 | VDR-SRC2-3 peptide fluorescence polarization, 2 h | Potency, µM, inactives show max response, negative = inhibition, hits mostly inhibitors; also: potency is read from the fitted curve at half-maximal effect; % is scaled to controls: 0 for no effect and ±100 for the full control effect
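Fluorescence polarization assay measuring small-molecule disruption of VDR binding to the coregulator peptide SRC2-3. Compounds were pin-transferred (23 nl) into the reagent mix and incubated 2 h at room temperature before reading.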
HTT aggregate – qHTS Multiplex Assay to Identify Dual Action Probes in a Cell Model of Huntington: Aggregate Formation (GFP); PC12 HttQ103-GFP aggregates, Acumen cytometry, 40 h; hit rate 1.1% among 220,000; Potency, µM (top dose mostly 46.1 µM), without a hit: top-dose activity change, negative = inhibition, actives largely listed as inhibitors; also: potency is read from the fitted curve at half-maximal effect; % is scaled to controls: 0 for no effect and ±100 for the full control effect; nearly all actives have a fitted effect of over 60% in size
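PC12/HTTQ103-GFP, ecdysone-inducible; teb 100 nM; cpd qHTS titration; GFP aggregates read on laser cytometer, Ex 488/Em 500-530 nm.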
RGS12 GoLoco inh – qHTS Assay for Inhibitors of RGS12 GoLoco Motif Activity (Red Fluorophore); Guanine nucleotide-binding protein G(i) subunit alpha-1 (Homo sapiens), P63096; Gai1:RGS12 GoLoco peptide FP, rhodamine, 10 min; Potency, µM (highest dose often 61.6 µM), without a hit: at the highest dose activity, negative = inhibition, actives largely listed as inhibitors; hit rate 0.44% among 230,000; active = well fitted inhibition curve with a large enough effect, not every such curve was filed as active; inactive = no such curve, though single readings can be large or run the other way; also: potency is read from the fitted curve at half-maximal effect; % is scaled to controls: 0 for no effect and ±100 for the full control effect; nearly all actives have a fitted effect of over 30% in size
Target sequence (P63096 whole entry, looked up): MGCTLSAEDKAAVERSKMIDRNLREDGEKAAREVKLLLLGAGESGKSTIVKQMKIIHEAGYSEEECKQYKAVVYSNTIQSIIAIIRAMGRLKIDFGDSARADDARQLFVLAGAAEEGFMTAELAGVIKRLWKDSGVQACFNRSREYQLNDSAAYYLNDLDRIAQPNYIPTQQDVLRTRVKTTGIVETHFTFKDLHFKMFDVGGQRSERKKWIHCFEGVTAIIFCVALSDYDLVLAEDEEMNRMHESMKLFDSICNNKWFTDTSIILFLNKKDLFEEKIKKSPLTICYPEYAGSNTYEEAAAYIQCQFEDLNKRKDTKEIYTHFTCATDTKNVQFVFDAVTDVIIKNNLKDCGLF
JMJD2E inh – qHTS Assay for Inhibitors of Human Jumonji Domain Containing 2E (JMJD2E) | JMJD2E catalytic domain, FDH-coupled NADH fluorescence (FDH is formaldehyde dehydrogenase) | Potency, µM (highest dose often 57.1 µM), without a hit: at the top dose activity change, negative = inhibition, actives largely listed as inhibitors | hit rate 1.6% among 230,000 | AID 2147, 2009; active = well fitted inhibition curve with a large enough effect, not every such curve was filed as active; inconclusive = small, poorly fitted or top-dose-only effect, or another doubt; inactive = no such curve, though single readings can be large or run the other way;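 also: potency is read from the fitted curve at half-maximal effect; 0% = wells with enzyme and -100% = buffer wells without enzyme; nearly all actives have a fitted effect of over 50% in size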
Coupling enz – qHTS Assay for Inhibitors of Fructose-1,6-bisphosphate Aldolase from Giardia Lamblia: Coupling assay counterscreen; coupling enzyme system counterscreen, AmpLite Red fluorescence; activity change, negative = inhibition, % at 58.2 µM, hits read low; hit rate 0.67% among 290,000; AID 2472, 2010; in the data active = activity change below about -30%; also: % is scaled to controls: 0 for no effect and ±100 for the full control effect
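Fluorescence at 525 nm excitation and 598 nm emission measured inhibition of the coupled detection system without aldolase. Compounds (at 57.5 uM final) were preincubated 10 min at room temperature with coupling enzyme reagent before a 20 min substrate/AmpLite Red step.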
HTT ATP protect – qHTS Multiplex Assay to Identify Dual Action Probes in a Cell Model of Huntington: Cytoprotection (ATP); PC12 HTT-Q103 induced, cytoprotection, ATP luminescence, 40 h; hit rate 0.14% among 230,000; AID 1471, 2008; Potency, µM (highest dose often 56.4 µM), for the others: cytoprotection (ATP increase), usual class: activators; also: potency is read from the fitted curve at half-maximal effect; % of control where 0% means no effect; nearly all actives have a fitted effect of over 45% in size
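Compounds were screened for protection of PC12 cells against cell death after tebufenozide induction (100 nM final) of mutant Huntingtin exon 1 (Q103) fused to GFP.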
USP1-UAF1 confirm – Inhibitors of USP1/UAF1: Hit Validation in Primary Assay; shares compounds with VDR inhibitor; Ub-Rhodamine cleavage, fluorescence kinetic read; Potency, µM (highest dose often 114 µM), inactives show at the highest dose activity change, negative = inhibition, most hits filed as inhibitors; hit rate 50% among 50; AID 540327, 2011
VDR confirm – qHTS for Inhibitors of the vitamin D receptor (VDR): Hit Validation in Primary Screen | shares compounds with VDR inhibitor | Potency, µM, hits mostly inhibitors | hit rate 89% among 840 | VDR-coactivator inhibition assay, qHTS confirmation; also: potency is read from the fitted curve at half-maximal effect
VDR FP fluor – qHTS for Inhibitors of the vitamin D receptor (VDR): Hit Validation using a Fluorescein Assay. shares compounds with VDR inhibitor. VDR-coactivator binding, fluorescein fluorescence polarization. Potency, µM (titrated, usually from 57.1 µM), without a hit: top-dose activity change, negative = inhibition, most hits filed as inhibitors. hit rate 48% among 840; also: potency is read from the fitted curve at half-maximal effect
VDR bla reporter – qHTS for Inhibitors of the vitamin D receptor (VDR): Hit Validation using a Beta-Lactamase Assay. VDR beta-lactamase reporter cells, FRET ratio; cells co-treated with VDR agonist LG190178. Potency, µM (doses to about 46.1 µM), for inactives: top-dose activity change, negative = inhibition, usual class: inhibitors. hit rate 23% among 840. shares compounds with VDR inhibitor. AID 602202, 2012; also: potency is read from the fitted curve at half-maximal effect; % is scaled to controls: 0 for no effect and ±100 for the full control effect
VDR cytotox – qHTS for Inhibitors of the vitamin D receptor (VDR): Hit Validation using a Cytotoxicity Assay; hit rate 18% among 840; Potency, µM (top dose mostly 48.3 µM), for the others: at the highest dose activity change, negative = cytotoxicity, usual class: cytotoxic; AID 602204, 2012; shares compounds with VDR inhibitor; cytotoxicity counter-screen, cell viability, qHTS;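 also: potency is read from the fitted curve at half-maximal effect; plate controls were DMSO for no effect and high-concentration cycloheximide for full effect; nearly all actives have a fitted effect of over 75% in size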
Starred values were filed as active, the others as inactive; ? = inconclusive; · = no result shown; [ ] = remark or other dose. Sampled rows, rich in hits. Any-hit rate of the full collection: about 2.3%. Unless noted, calls follow the shape of the dose curve; as a rule, active = well fitted curve in the direction sought with a large enough effect; inconclusive = small, poorly fitted or top-dose-only effect, or another doubt; inactive = no such curve, though single readings can be large; an effect the other way counts as inactive or inconclusive.

SMILES	VDR inhibitor	HTT aggregate	RGS12 GoLoco inh	JMJD2E inh	Coupling enz	HTT ATP protect	USP1-UAF1 confirm	VDR confirm	VDR FP fluor	VDR bla reporter	VDR cytotox
N#CC1=C(Nc2ccccc2Cl)SC(c2ccccc2O)NC1=O (stereo unspecified)	20µM*	-4%[9.22 µM]	-10%	?	13	2%[10 µM]	·	3.8*	?	14%	13%
N#Cc1ccc(/C=C/C(=O)c2cccnc2)cc1	11µM*	14%	-1%	-4%	1	-16%	·	8.4*	?	?	?
CCC(C)[C@@H](NC(=O)OC(C)(C)C)c1nnc(S(=O)(=O)Cc2cccc(C)c2)o1 (stereo partly specified)	25µM*	?	-10%	8%	-3	-142%	·	4.7*	?	?	?
Cc1ccc2oc(=O)n(Cc3ccccc3OC(C)C)c2c1	15%	8%	-8%	3%	9	-21%[10 µM]	·	·	·	·	·
CCN1C(=O)C2(C(C(=O)c3cc4ccccc4o3)=C(O)C(=O)N2CCCN(C)C)c2ccccc21 (stereo unspecified)	-11%	16%[9.22 µM]	3%	-3%	1	8%[10 µM]	·	·	·	·	·
COc1cccc2c1C(=O)c1c(O)c3c(c(O)c1C2=O)C[C@](O)(C(C)=O)C[C@H]3O[C@@H]1C[C@H](N)[C@H](O)[C@H](C)O1	4%	·	3.2µM*	-3%[25.5 µM]	-9	-47%[40.3 µM]	18µM*	·	·	·	·
Cc1nn(CC(=O)NCc2ccccc2Br)c(=O)c2cc3occc3n12	-14%	·	·	·	·	·	·	·	·	·	·
O=C1CC(c2ccccc2)Cc2[nH]c(=O)c(-c3nc(-c4cccc(Cl)c4)cs3)cc21 (stereo unspecified)	-25%	·	·	·	·	·	·	·	·	·	·
CCc1nnc(NC(=O)c2nc(S(=O)(=O)Cc3ccccc3)ncc2Cl)s1	22µM*	·	·	·	·	·	·	7.5*	8.9µM*	13µM*	18µM*
O=C(COc1ccc(F)cc1Cl)Nc1ccc(S(=O)(=O)Nc2nccs2)cc1	-8%	·	·	·	·	·	·	·	·	·	·
CCOC(=O)c1sc(=S)n(-c2cc(OC)ccc2OC)c1N	20µM*	-7%	-13%	-27%	4	14%[10 µM]	·	27*	3.5µM*	17%	-27%
O=C1c2ccccc2C(=O)N1Nc1ccccc1	-9%	14%	-4%	-2%	-3	-45%	·	·	·	·	·

Bioassay records: PubChem, National Center for Advancing Translational Sciences (NCATS)
